Screening data from PubChem BioAssay.
The entries come from a sample that favours hits as a whole.
IMPase Li inh: membrane-permeable IMPase blocker, potentiated with lithium | CHO-M1 cells, IP1 TR-FRET (IP-One), carbachol + lithium | Potency, µM (highest dose often 59.4 µM), hits mostly inhibitors | 210,000 compounds, 0.35% hits | AID 1457;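 also: IP1 builds up when IMPase is blocked and the TR-FRET signal falls; nearly all actives have a fitted effect of over 50% in size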
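Lithium-sensitised IP1 accumulation assay; M1-expressing CHO cells treated 30 min at 37C with compound. Competitive antibody detection by time-resolved FRET followed a 10 min room-temperature lysis step.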
RGS12 GoLoco inh: RGS12 GoLoco-Gai1 interaction inhibition | P63096 | Gai1:RGS12 GoLoco peptide FP, rhodamine, 10 min | Potency, µM (top dose mostly 61.6 µM), usual class: inhibitors | 230,000 compounds, 0.44% hits | AID 880; active = well fitted inhibition curve with a large enough effect, not every such curve was filed as active; inactive = no such curve, though single readings can be large or run the other way; also: nearly all actives have a fitted effect of over 30% in size
MBNL1-CUG inh: inhibitors of human MBNL1 binding to CUG repeat RNA; 280,000 compounds, 0.036% hits; Q9NR56; TR-FRET MBNL1-His/biotin-(CUG)12 binding, 665/545 ratio; Potency, µM (highest dose often 57.5 µM), hits mostly inhibitors; active = well fitted inhibition curve with a large enough effect in the signal ratio, with a control signal flat, not every such curve was filed as active; inconclusive = small, poorly fitted or top-dose-only effect, or effect the other way, or a change in a side signal; inactive = no such curve, though single readings can be large or run the other way; the % refers to the signal ratio
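Compound titration spanned 92 nM–58 uM against the MBNL1-His/biotin-(CUG)12 complex. After 60 min at room temperature with 5 nM streptavidin-XL665 and 0.055 ng/ul terbium anti-His, ratiometric 665/545 nm emission (Ex 340 nm) normalized to controls.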
Tb PFK inh-1: blocks T. brucei phosphofructokinase; O15648; T. brucei PFK, ADP-Glo luminescence; Potency, µM (top dose mostly 57.5 µM), most hits filed as inhibitors; 330,000 compounds, 0.17% hits; AID 485367; also: nearly all actives have a fitted effect of over 60% in size
Target sequence (O15648 whole entry, looked up): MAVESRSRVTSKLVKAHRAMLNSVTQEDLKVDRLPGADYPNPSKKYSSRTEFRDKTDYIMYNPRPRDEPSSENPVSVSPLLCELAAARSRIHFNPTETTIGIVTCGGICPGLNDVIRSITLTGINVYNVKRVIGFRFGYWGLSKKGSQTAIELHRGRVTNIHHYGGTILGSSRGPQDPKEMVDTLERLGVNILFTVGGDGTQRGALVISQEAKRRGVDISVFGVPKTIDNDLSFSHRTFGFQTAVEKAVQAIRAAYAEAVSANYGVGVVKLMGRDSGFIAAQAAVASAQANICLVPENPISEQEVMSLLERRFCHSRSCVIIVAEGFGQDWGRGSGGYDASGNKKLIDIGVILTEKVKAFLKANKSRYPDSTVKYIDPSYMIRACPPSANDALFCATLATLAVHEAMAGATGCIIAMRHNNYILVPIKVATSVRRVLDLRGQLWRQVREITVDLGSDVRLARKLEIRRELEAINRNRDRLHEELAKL
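Compounds were pin-transferred as a titration series up to 57 uM into substrate buffer (0.5 mM F6P, 0.1 mM ATP, pH 8.0), then 1.25 nM PFK was added and reactions ran 45 min before ADP-Glo detection.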
NPSR antagonist: neuropeptide S receptor (human) antagonism, cAMP; 220,000 compounds, 1% hits; Q6W5P4; CHO-NPSR cells, cAMP TR-FRET, antagonist mode; AID 1461; Potency, µM (titrated, usually from 38.3 µM), hits mostly inhibitors; also: nearly all actives have a fitted effect of over 50% in size
TbPFK ATP: orthogonal confirmation of T. brucei phosphofructokinase inhibitors | 1,100 compounds, 47% hits | Tb PFK enzyme, ATP depletion, Kinase-Glo Plus luminescence | AID 504636 | Potency, µM (top dose mostly 57.5 µM) | shares compounds with Tb PFK inh-1; calls by dose curve; also: nearly all actives have a fitted effect of over 60% in size
Tb PFK inh-2: T. brucei PFK enzyme inhibition, hit validation. Potency, µM (series often up to 57.5 µM), actives largely listed as inhibitors. 1,100 compounds, 41% hits. AID 504637. shares compounds with Tb PFK inh-1. purified T. brucei PFK, ADP-Glo luminescence, 45 min; also: nearly all actives have a fitted effect of over 60% in size
A number is an active result; - = inactive; ? = inconclusive; . = no result given; [ ] = dose if it differs, or a comment. Unless noted, calls follow the shape of the dose curve; as a rule, active = well fitted curve in the direction sought with a large enough effect; inconclusive = small, poorly fitted or top-dose-only effect, or another doubt; inactive = no such curve, though single readings can be large; an effect the other way counts as inactive or inconclusive.

SMILES	IMPase Li inh	RGS12 GoLoco inh	MBNL1-CUG inh	Tb PFK inh-1	NPSR antagonist	TbPFK ATP	Tb PFK inh-2
Clc1ccc(C2=CCC[C@H]3CC[C@@H]2N3)cn1	-	-	.	.	.	.	.
Cc1ccc(N/N=C/c2c(C)c(C#N)c(=O)n(C)c2O)cc1C	-	-	?	?	-	-	-
CCOc1ccccc1NC(=O)COc1coc(CN2CCc3ccccc32)cc1=O	.	.	.	?	.	-	-
Cc1nn(Cc2ccc(F)cc2)c(C)c1NC(=O)c1cc2ncc(Br)cn2n1	-	-	?	24µM	-	11µM	24µM
CCOC(=O)c1c(N)n(Cc2ccco2)c2nc3ccccc3nc12	-	-	?	-	-	.	.
C=C(C)C(=O)Nc1ccc2c(c1)OCCOCCOCCO2	.	-	-	11µM	-	0.54µM	0.67µM
COc1cc(Br)c(Br)cc1N	.	-	-	?	-	21µM	?
C[n+]1cccc2cccc([O-])c21	.	-	?	?	-	?	?
CN(C)[C@@H]1C(=O)C(C(N)=O)=C(O)[C@]2(O)C(=O)C3=C(O)c4c(O)cccc4[C@](C)(O)[C@H]3C[C@@H]12	-	-[14.2 µM]	.	.	.	.	.
C[N+]1(C)[C@@H]2CC(OC(=O)[C@@H](CO)c3ccccc3)C[C@@H]1[C@H]1O[C@H]12 (some centres undefined)	.	-[14.2 µM]	.	.	.	.	.
O=Cc1cn(Cc2cccc([N+](=O)[O-])c2)c2ccccc12	-	-	?	?	-	?	-
Cc1nn(CC(=O)N2CCN(c3cccc(C(F)(F)F)c3)CC2)c(=O)c2cccn12	.	.	-	?	.	?	-
C[C@@]12CC[C@H]3[C@@H](CC[C@H]4C[C@@H](O)CC[C@]43C)[C@H]1CC[C@@H]2C(=O)C[C@H](O)C(F)(F)F	-	-[14.2 µM]	.	.	.	.	.
Cc1ccc(S(=O)(=O)N2CCCC2c2cccnc2)cc1 (centres undefined)	.	-	.	-	-	.	.
CSC(=NC#N)N1CCN(c2cccc(Cl)c2)CC1	-	-	-	17µM	-	21µM	11µM
CCOc1ccc(C(C)=O)cc1Cn1ccsc1=N	.	.	-	-	.	.	.
O=C(NCCc1ccccc1)c1ccc2nccnc2c1	-	-	?	-	-	.	.
COc1ccc(CN2C(=O)NC(=O)/C(=C/c3ccc([N+](=O)[O-])s3)C2=O)cc1	.	-	?	-	-	.	.
Fc1cc2ncn(Cc3ccccc3)c2cc1F	-	-	-	?	-	?	?
CCN(CC)c1ncnc2c1ncn2[C@@H]1O[C@H](COP(=O)(O)OP(=O)(O)C(Br)(Br)P(=O)(O)O)[C@@H](O)[C@H]1O	-	-	.	.	-	.	.
COc1cc2c(cc1OC)CN(C(=O)COc1ccccc1[N+](=O)[O-])CC2	.	.	?	?	.	-	-
CCOc1ccc(NC(=O)CCS(=O)(=O)c2ccc(Br)cc2)cc1	.	.	-	15µM	.	2.7µM	4.8µM
Fc1cccc(NCc2cn3ccccc3n2)c1	-	-	-	12µM	-	?	-
O=C1CCCC2C3CC(CN12)C1CCCCN1C3 (centres undefined)	-	-	.	.	.	.	.
Cc1ccnc(NS(=O)(=O)c2ccc(NC(=O)Cc3ccc(Cl)cc3)cc2)n1	.	.	-	27µM	.	15µM	?
SMILES	IMPase Li inh	RGS12 GoLoco inh	MBNL1-CUG inh	Tb PFK inh-1	NPSR antagonist	TbPFK ATP	Tb PFK inh-2
CN(C)CCCc1c[nH]c2ccccc12	-	-[14.2 µM]	.	.	.	.	.
O=C(O)C[SH+]CC(=O)O.O=C(O)C[SH+]CC(=O)O.[Cu]	-	-[14.2 µM]	.	.	.	.	.
CN1CCN(Cc2cc(C(C)(C)C)c(O)c(C(C)(C)C)c2)CC1	-	-	-	-	-	.	.
O=C(COc1ccc([N+](=O)[O-])cc1)Nc1ccc(S(=O)(=O)N2CCOCC2)cc1	.	.	?	?	.	21µM	27µM
O=C(Nc1ccc(S(=O)(=O)Nc2ccccc2)cc1)C1COc2ccccc2O1 (centres undefined)	-	-	-	11µM	-	12µM	30µM
O=[N+]([O-])c1ccc(Cc2ccncc2)cc1	-	-	?	?	-	?	30.1µM
CCC1=C(C[C@H]2NCCc3cc(OC)c(OC)cc32)C[C@H]2c3ccccc3CCN2C1	-	-[14.2 µM]	.	.	.	.	.
O=c1/c(=C\c2cc([N+](=O)[O-])cc([N+](=O)[O-])c2O)sc2nc3ccccc3n12	-	-	?	?	-	?	-
CCCCCC1C(=O)O[C@H](C)[C@@H](NC(=O)c2cccc(NC=O)c2O)C(=O)OC(C)C1OC(=O)CC(C)C (some centres undefined)	-	-	.	.	.	.	.
CCN(CC)C(=S)Nc1ccc(Cl)c(Cl)c1	-	-	.	?	-	-	-
CCc1c(C)sc(NC(=O)c2ccoc2C)c1C(N)=O	.	.	-	?	.	3.4µM	8.5µM
N#Cc1sc(NCc2ccccn2)nc1Cl	.	.	-	?	.	?	?
CCCN(CCC)c1c([N+](=O)[O-])cc(C(F)(F)F)cc1[N+](=O)[O-]	-	-	.	.	.	.	.
CCc1nnc(NC(=O)CSc2nc(C)c3c(c2C#N)CCCC3)s1	.	.	-	?	-	-	-
Cc1ccc(NC(=O)Nc2ccc(S(N)(=O)=O)cc2)cc1	-	-	-	21.3µM	-	13.5µM	?
Cc1[nH]c2ccccc2c1C(=O)CN1C(=O)C(=O)N(Cc2ccco2)C1=O	-	-	.	?	-	-	?
O=C(NCc1ccccc1)C(=O)NCC1OCCN1S(=O)(=O)c1ccc([N+](=O)[O-])cc1 (centres undefined)	-	-	?	-	-	.	.
Cc1nn(Cc2ccccc2)c(C)c1C(=O)NCc1ccccc1	-	-	.	-	-	.	.
O=C(N/N=C/c1ccc(O)c(O)c1O)/C(=C/c1ccc([N+](=O)[O-])cc1)NC(=O)c1ccccc1	-	-	?	24µM	-	3.4µM	11µM
Nc1cc(=O)[nH]c(SCC(=O)Nc2ccc(F)c(Cl)c2)n1	-	-	-	?	-	?	30µM
Cc1c(N2C(=O)/C(=C\c3ccccc3O)SC2=S)c(=O)n(-c2ccccc2)n1C	.	-	-	21µM	?	?	-
CS(=N)(=O)CC[C@@H](N)C(=O)O (some centres undefined)	-	-	.	.	.	.	.
O=C(Nc1ccc(Cl)cc1)Nc1nccs1	-	-	-	-	-	.	.
O=C(Cc1ccc(Br)cc1)Nc1ccc(S(=O)(=O)N2CCCC2)cc1	.	.	-	19µM	.	11µM	21µM
CCBr	-	-	.	.	.	.	.
COc1cc(C(=O)N/N=C/c2ccc(OC(=O)N3CCOCC3)cc2)cc(OC)c1OC	-	-	?	-	-	.	.
c1ccc(OCCN2C3=NCCN3c3ccccc32)cc1	.	.	-	21.3µM	-	23.9µM	?
O=C(COC(=O)c1ccccc1Oc1ccccc1)NCc1ccco1	-	-	-	27µM	-[7.67 µM]	17µM	?
O=C(O)[C@H](Cc1cnc[nH]1)N1C(=O)c2ccccc2C1=O	-	-[14.2 µM]	.	.	.	.	.
